# In PubChem BioAssay:
# Activity calls are given as the source filed them.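 Rule for the calls: active = Her2 level under about 52% in both replicate screens, with viability over 70% of control (limit read from the data); inconclusive = Her2 under the limit in one screen only, or viability under 70%; inactive = Her2 level above the set limit.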
# Tested on: not listed separately
# Test: reducers of endogenous Her2 protein level, primary screen, SKBR3 breast tumor cells, AlphaScreen, ATP viability (AID 461);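 for Her2 level: lower value means less Her2 protein in the cells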;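 for viability: percent of carrier control wells set as 100% viability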
# Conditions: 18-24 h, measured here: SKBR3 viability, ATP luminescence, at 10 µM
row,Structure (SMILES),viability
1,O=C(NCCN1CCCCCC1)c1ccc(CS(=O)(=O)c2ccc(Br)cc2)o1,86.5%
2,Cc1ccc(S(=O)(=O)NCCOC(=O)Nc2sc(=S)n(C)c2C)cc1,75.5%
3,COc1ccccc1CC(=O)Nc1ccc(OC)c(OC)c1,102%
4,CCN(CC)C(=O)C1CCCc2c1[nH]c1ccc(Cl)cc21 (stereo not given),102%
5,CCOC(=O)N1CCC(NC(=O)C2CCCN(C(=O)c3cc4sccc4n3C)C2)CC1 (stereo not given),113%
6,CCOC(=O)c1[nH]c(C)c(C(=O)Nc2ccc(Cl)cc2)c1C,88.5%
7,O=C(NC(=O)c1cccc(F)c1)OC[C@@H]1CCCN2CCCC[C@H]12,102%
8,COc1ccccc1-n1c(=O)[nH]c2c(C(N)=O)nc(-c3cccnc3)nc21,82.5%
9,CC1(C)CC(=O)c2cnc(NC(=O)Cc3ccc(Cl)cc3)nc2C1,71.5%
10,CC(C)(NC(=O)N1CCCC1)c1cccc(C(C)(C)NC(=O)N2CCCC2)c1,98%
11,COc1ccc(NC(=O)C2CCCN(S(=O)(=O)c3cccc4cccnc34)C2)cc1OC (stereo not given),82%
12,CCOc1ccc(CCN2C(=O)C3C4C=CC(C4)C3C2=O)cc1OCC (stereo not given),96%
13,COc1ccc(S(=O)(=O)N2CCN(c3ccc(C)cc3C)CC2)cc1OC,94.5%
14,O=C(C1CCN(c2nnc(-n3cccc3)s2)CC1)N1CCc2ccccc2C1,88%
15,CCOc1cc(C2C3=C(CCCC3=O)N(C)C3=C2C(=O)CCC3)cc(Cl)c1O,106%
16,O=C(OCN1C(=O)c2ccccc2C1=O)C1CCCCC1,82%
17,Cc1ccc2cccc(SCC(=O)N3CCOCC3)c2n1,103%
18,c1ccn2c(SCc3ccc4c(c3)OCCO4)nnc2c1,108%
19,c1ccc(C(Cc2nc(-c3ccccn3)no2)c2ccccc2)cc1,96%
20,COC(=O)C(C)Sc1nnc2n(-c3cccc(C)c3)c(=O)c3c4c(sc3n12)CCCC4 (stereo not given),87.5%

row,Structure (SMILES),viability
1,Cc1ccc(-c2noc(CN3C(C)CCCC3C)n2)cc1 (stereo not given),93.5%
2,CCn1c(SCC(=O)Nc2ccc(Cl)cc2)nnc1C1CC1,92.5%
3,COc1ccc(C2CC(c3ccco3)n3ncnc3N2)cc1 (stereo not given),88%
4,COc1ccc(NC(=O)c2cc(C3CC3)on2)c(OC)c1,96.5%
5,COc1cc(OC)c2c(c1)OC(c1ccc(OC)c(OC)c1)C(O)C2=O (stereo not given),90.5%
6,N#CCCN(Cc1cccnc1)C(=O)Nc1ccc(Cl)c(Cl)c1,118%
7,O=C(c1cccc(F)c1)N1CCc2ccccc21,96.5%
8,COc1ccc(NC(=O)C2CCCCN2S(=O)(=O)c2ccc(F)cc2)cc1 (stereo not given),91%
9,CCN(CC)C(=O)Cn1ncc2c1-c1ccccc1OC2,84.5%
10,Cn1c(=O)oc2cc(S(=O)(=O)NC3CCN(Cc4ccccc4)CC3)ccc21,103%
11,COCCOC(=O)c1[nH]c2c(c1C)C(=O)CC(c1ccco1)C2 (stereo not given),85%
12,COc1ccccc1NC(=O)N(C1CCCC1)C1CCN(C(C)=O)CC1,77.5%
13,COc1cc(C(=O)Nc2cccc(-c3nncn3C)c2)cc(OC)c1OC,102%
14,CCCCN(CC)CCNC(=O)c1cc2c(C)nc3ccccc3c2o1,91%
15,Clc1ccc(SCCCCn2ccnc2)cc1,90.5%
16,CCOC(=O)N1CCC(N2C(=O)c3ccccc3C2Nc2cc(Cl)c(OC)cc2OC)CC1 (stereo not given),92.5%
17,O=C(Cn1nc(Cc2cccnc2)c2ccccc2c1=O)NCC1CCCO1 (stereo not given),122%
18,CCn1cc(SCC(=O)NCC2CCCO2)c2ccccc21 (stereo not given),88%
19,Cc1noc(C)c1S(=O)(=O)N1CCN(Cc2ccc3c(c2)OCO3)CC1,82.5%
20,CCOC(=O)c1ccc(N2Cc3cc(C)c(C)cc3C2)cc1O,95.5%

# Target: Receptor tyrosine-protein kinase erbB-2 (Homo sapiens) (UniProt P04626)
# Sequence (P04626 whole entry, looked up): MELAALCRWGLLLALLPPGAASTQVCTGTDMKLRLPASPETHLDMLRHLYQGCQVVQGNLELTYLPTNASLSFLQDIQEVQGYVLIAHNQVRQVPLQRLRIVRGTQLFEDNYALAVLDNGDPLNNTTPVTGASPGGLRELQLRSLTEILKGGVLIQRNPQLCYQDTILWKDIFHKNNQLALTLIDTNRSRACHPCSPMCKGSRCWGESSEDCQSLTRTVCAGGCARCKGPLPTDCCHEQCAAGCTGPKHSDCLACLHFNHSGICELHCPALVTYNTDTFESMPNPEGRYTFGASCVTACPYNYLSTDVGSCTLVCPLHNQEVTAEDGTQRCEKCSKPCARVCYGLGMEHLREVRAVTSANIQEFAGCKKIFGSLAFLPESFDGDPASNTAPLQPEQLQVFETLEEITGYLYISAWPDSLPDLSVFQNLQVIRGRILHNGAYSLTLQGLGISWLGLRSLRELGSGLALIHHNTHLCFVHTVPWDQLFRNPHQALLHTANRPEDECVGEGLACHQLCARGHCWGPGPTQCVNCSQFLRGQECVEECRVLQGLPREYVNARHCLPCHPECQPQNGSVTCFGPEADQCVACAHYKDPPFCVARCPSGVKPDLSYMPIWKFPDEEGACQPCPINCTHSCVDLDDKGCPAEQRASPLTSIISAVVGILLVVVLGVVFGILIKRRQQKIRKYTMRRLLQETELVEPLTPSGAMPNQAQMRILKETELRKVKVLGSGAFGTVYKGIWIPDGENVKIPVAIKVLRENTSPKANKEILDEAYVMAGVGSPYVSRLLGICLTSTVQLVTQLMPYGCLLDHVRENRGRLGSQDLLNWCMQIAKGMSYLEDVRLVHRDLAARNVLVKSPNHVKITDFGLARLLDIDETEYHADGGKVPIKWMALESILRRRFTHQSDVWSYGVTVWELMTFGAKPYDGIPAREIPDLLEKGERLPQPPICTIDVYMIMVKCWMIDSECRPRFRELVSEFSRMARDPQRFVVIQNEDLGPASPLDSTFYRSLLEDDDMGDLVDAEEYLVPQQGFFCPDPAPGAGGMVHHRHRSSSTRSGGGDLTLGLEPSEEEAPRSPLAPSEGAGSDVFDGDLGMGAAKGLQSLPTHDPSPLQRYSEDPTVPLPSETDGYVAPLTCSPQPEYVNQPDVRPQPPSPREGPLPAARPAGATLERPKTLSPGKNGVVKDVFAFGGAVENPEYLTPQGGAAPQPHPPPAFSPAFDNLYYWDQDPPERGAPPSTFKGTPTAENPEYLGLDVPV
# Test: as above
# Conditions: 18-24 h, at 10 µM, stronger effect = lower value
row,Structure (SMILES),Her2 level
1,O=C(NCCN1CCCCCC1)c1ccc(CS(=O)(=O)c2ccc(Br)cc2)o1,104% (inactive)
2,Cc1ccc(S(=O)(=O)NCCOC(=O)Nc2sc(=S)n(C)c2C)cc1,96.5% (inactive)
3,COc1ccccc1CC(=O)Nc1ccc(OC)c(OC)c1,98.5% (inactive)
4,CCN(CC)C(=O)C1CCCc2c1[nH]c1ccc(Cl)cc21 (stereo not given),91% (inactive)
5,CCOC(=O)N1CCC(NC(=O)C2CCCN(C(=O)c3cc4sccc4n3C)C2)CC1 (stereo not given),114% (inactive)
6,CCOC(=O)c1[nH]c(C)c(C(=O)Nc2ccc(Cl)cc2)c1C,109% (inactive)
7,O=C(NC(=O)c1cccc(F)c1)OC[C@@H]1CCCN2CCCC[C@H]12,111% (inactive)
8,COc1ccccc1-n1c(=O)[nH]c2c(C(N)=O)nc(-c3cccnc3)nc21,88.5% (inactive)
9,CC1(C)CC(=O)c2cnc(NC(=O)Cc3ccc(Cl)cc3)nc2C1,96.5% (inactive)
10,CC(C)(NC(=O)N1CCCC1)c1cccc(C(C)(C)NC(=O)N2CCCC2)c1,81.5% (inactive)
11,COc1ccc(NC(=O)C2CCCN(S(=O)(=O)c3cccc4cccnc34)C2)cc1OC (stereo not given),106% (inactive)
12,CCOc1ccc(CCN2C(=O)C3C4C=CC(C4)C3C2=O)cc1OCC (stereo not given),93.5% (inactive)
13,COc1ccc(S(=O)(=O)N2CCN(c3ccc(C)cc3C)CC2)cc1OC,93.5% (inactive)
14,O=C(C1CCN(c2nnc(-n3cccc3)s2)CC1)N1CCc2ccccc2C1,93.5% (inactive)
15,CCOc1cc(C2C3=C(CCCC3=O)N(C)C3=C2C(=O)CCC3)cc(Cl)c1O,74.5% (inactive)
16,O=C(OCN1C(=O)c2ccccc2C1=O)C1CCCCC1,97.5% (inactive)
17,Cc1ccc2cccc(SCC(=O)N3CCOCC3)c2n1,89.5% (inactive)
18,c1ccn2c(SCc3ccc4c(c3)OCCO4)nnc2c1,108% (inactive)
19,c1ccc(C(Cc2nc(-c3ccccn3)no2)c2ccccc2)cc1,94% (inactive)
20,COC(=O)C(C)Sc1nnc2n(-c3cccc(C)c3)c(=O)c3c4c(sc3n12)CCCC4 (stereo not given),112% (inactive)

row,Structure (SMILES),Her2 level
1,Cc1ccc(-c2noc(CN3C(C)CCCC3C)n2)cc1 (stereo not given),100% (inactive)
2,CCn1c(SCC(=O)Nc2ccc(Cl)cc2)nnc1C1CC1,95.5% (inactive)
3,COc1ccc(C2CC(c3ccco3)n3ncnc3N2)cc1 (stereo not given),97% (inactive)
4,COc1ccc(NC(=O)c2cc(C3CC3)on2)c(OC)c1,91.5% (inactive)
5,COc1cc(OC)c2c(c1)OC(c1ccc(OC)c(OC)c1)C(O)C2=O (stereo not given),79% (inactive)
6,N#CCCN(Cc1cccnc1)C(=O)Nc1ccc(Cl)c(Cl)c1,94% (inactive)
7,O=C(c1cccc(F)c1)N1CCc2ccccc21,80% (inactive)
8,COc1ccc(NC(=O)C2CCCCN2S(=O)(=O)c2ccc(F)cc2)cc1 (stereo not given),93% (inactive)
9,CCN(CC)C(=O)Cn1ncc2c1-c1ccccc1OC2,112% (inactive)
10,Cn1c(=O)oc2cc(S(=O)(=O)NC3CCN(Cc4ccccc4)CC3)ccc21,96% (inactive)
11,COCCOC(=O)c1[nH]c2c(c1C)C(=O)CC(c1ccco1)C2 (stereo not given),71.5% (inactive)
12,COc1ccccc1NC(=O)N(C1CCCC1)C1CCN(C(C)=O)CC1,89.5% (inactive)
13,COc1cc(C(=O)Nc2cccc(-c3nncn3C)c2)cc(OC)c1OC,110% (inactive)
14,CCCCN(CC)CCNC(=O)c1cc2c(C)nc3ccccc3c2o1,95.5% (inactive)
15,Clc1ccc(SCCCCn2ccnc2)cc1,113% (inactive)
16,CCOC(=O)N1CCC(N2C(=O)c3ccccc3C2Nc2cc(Cl)c(OC)cc2OC)CC1 (stereo not given),114% (inactive)
17,O=C(Cn1nc(Cc2cccnc2)c2ccccc2c1=O)NCC1CCCO1 (stereo not given),111% (inactive)
18,CCn1cc(SCC(=O)NCC2CCCO2)c2ccccc21 (stereo not given),93.5% (inactive)
19,Cc1noc(C)c1S(=O)(=O)N1CCN(Cc2ccc3c(c2)OCO3)CC1,105% (inactive)
20,CCOC(=O)c1ccc(N2Cc3cc(C)c(C)cc3C2)cc1O,95.5% (inactive)
